Assay outcomes (PubChem)
In the library only some 5.1% were active in any assay of this set; here they are far more common.
Tau ThT inhib: inhibitors of human tau fibril formation, thioflavin T binding; Potency, µM (doses to about 57.4 µM), for the others: at the top dose activity, negative = inhibition, actives largely listed as inhibitors; P10636; recombinant tau K18 P301L, heparin-induced fibrillization, ThT fluorescence; hit rate 2.1% among 270,000; also: potency is read from the fitted curve at half-maximal effect; nearly all actives have a fitted effect of over 55% in size
Target sequence (P10636 561-689 P618L limits assumed): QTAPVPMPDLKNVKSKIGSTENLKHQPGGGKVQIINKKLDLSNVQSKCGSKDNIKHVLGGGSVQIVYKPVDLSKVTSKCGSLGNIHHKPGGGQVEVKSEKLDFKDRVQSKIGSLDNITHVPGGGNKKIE
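K18 P301L tau (15 uM + 0.24 uM Alexa 594-tagged), heparin 20 uM, NaOAc pH 7, 6 h 37 C; ThT 30 uM, 1 h RT, ex 450/em 510 nm.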
Tau FP inhib: tau fibrillization inhibition (FP); P10636; K18 P301L tau heparin fibrillization, Alexa594 FP, 6 h; Potency, µM (titrated, usually from 57.7 µM), for the others: at the highest dose activity, negative = inhibition, hits mostly inhibitors; hit rate 0.39% among 280,000; also: potency is read from the fitted curve at half-maximal effect; nearly all actives have a fitted effect of over 55% in size
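Recombinant K18 P301L […], labeled with Alexa 594 at 0.24 uM over 15 uM unlabeled; heparin inducer 20 uM final; 37 C, 6 hr; FP endpoint.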
KDM4E inh: JMJD2E (human) inhibition; B2RXH2; JMJD2E catalytic domain, FDH-coupled NADH fluorescence (FDH is formaldehyde dehydrogenase); Potency, µM (series often up to 57.1 µM), for the others: top-dose activity change, negative = inhibition, actives largely listed as inhibitors; hit rate 1.6% among 230,000; active = well fitted inhibition curve with a large enough effect, not every such curve was filed as active; inconclusive = small, poorly fitted or top-dose-only effect, or another doubt; inactive = no such curve, though single readings can be large or run the other way;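 also: potency is read from the fitted curve at half-maximal effect; 0% = wells with enzyme and -100% = buffer wells without enzyme; nearly all actives have a fitted effect of over 50% in size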
Target sequence (B2RXH2 1-337 limits assumed): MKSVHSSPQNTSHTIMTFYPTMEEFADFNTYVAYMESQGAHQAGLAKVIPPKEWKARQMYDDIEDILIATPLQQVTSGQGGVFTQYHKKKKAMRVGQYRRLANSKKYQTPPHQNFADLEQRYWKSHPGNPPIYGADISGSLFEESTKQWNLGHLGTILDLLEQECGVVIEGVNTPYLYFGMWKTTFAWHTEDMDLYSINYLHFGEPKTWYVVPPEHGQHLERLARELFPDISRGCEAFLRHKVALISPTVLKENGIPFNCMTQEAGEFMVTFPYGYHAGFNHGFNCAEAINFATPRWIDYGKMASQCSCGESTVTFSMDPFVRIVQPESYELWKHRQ
Tau fluor counter: counter-screen for tau fibril formation inhibitors; hit rate 0.93% among 280,000; tau K18 P301L (four-repeat tau fragment) Alexa594 fluorescence, heparin fibrillization; Potency, µM (doses to about 57.7 µM), inactives show at the highest dose activity change, negative = decrease; also: potency is read from the fitted curve at half-maximal effect; nearly all actives have a fitted effect of over 55% in size
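Human K18 P301L tau (15 uM unlabeled plus 0.24 uM Alexa 594-labeled, final) in 100 mM sodium acetate pH 7 was mixed with compound and 20 uM heparin and incubated 6 hr at 37 C.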
NPSR antagonist: blocks cAMP signaling of the human neuropeptide S receptor; Q6W5P4; CHO-NPSR cells, cAMP TR-FRET, antagonist mode; Potency, µM (doses to about 38.3 µM), without a hit: top-dose activity change, negative = inhibition, hits mostly inhibitors; hit rate 1% among 220,000; AID 1461; also: potency is read from the fitted curve at half-maximal effect; nearly all actives have a fitted effect of over 50% in size
PNC assembly inh: blocks assembly of the perinucleolar compartment. PC3M PTB-GFP, PNC prevalence imaging, 16 h; stronger effect = lower value. activity change (PNC), negative = inhibition, % at 10 µM. hit rate 3.1% among 140,000;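 active = readout at or below -70, meaning at least 70% loss of cells showing the perinucleolar compartment, a nuclear body marking cancer cells; inconclusive = readout between -30 and a set limit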;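 also: plate controls were DMSO wells for no effect and camptothecin positive control wells for full effect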
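Read-out is percentage of cells bearing a perinucleolar compartment, from automated 20x imaging of fixed, Hoechst-stained PC3M PTB-GFP cells. Cells were seeded 4 h, then exposed 16 h to compound (23 nl of library stock) in duplicate plates.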
Active calls of the source: *; ? = inconclusive; · = no result given; [ ] = another dose, or the depositor's remark. Unless noted, calls follow the shape of the dose curve; as a rule, active = well fitted curve in the direction sought with a large enough effect; inconclusive = small, poorly fitted or top-dose-only effect, or another doubt; inactive = no such curve, though single readings can be large; an effect the other way counts as inactive or inconclusive. Unless noted, % is scaled to controls: 0 for no effect and ±100 for the full control effect.

SMILES	Tau ThT inhib	Tau FP inhib	KDM4E inh	Tau fluor counter	NPSR antagonist	PNC assembly inh
CCOC(=O)c1c(C)sc(-c2c(-c3ccc4c(c3)OCCO4)[nH]c3c2c(=O)[nH]c(=O)n3C)c1O	?	13%	·	?	·	·
O=[N+]([O-])c1ccc(O)c(/C=N/n2c(CO)nc3ccccc32)c1	?	7%	3%	-8%	9%	·
Cc1ccc(-c2nn(CC(=O)NC3CCCCC3)c3c2cnc2ccccc23)cc1	-5%	-19%	·	-8%	·	·
COc1cccc(/C=N/N2CCOCC2)c1O	-13%	1%	1%	0%	-22%[46.1 µM]	45
CC(=O)Nc1ccc(OCC(O)CN2CCN(c3ccc(Cl)cc3)CC2)cc1 (centres undefined)	?	8%	-1%	-10%	21%[46.1 µM]	-100*
CCCOc1c(Br)cc(C2C3=C(CCCC3=O)N(CC)C3=C2C(=O)CCC3)cc1OC	-21%	-5%	?	-16%	-42%	·
COC(=O)c1ccc(Cl)cc1NC(=O)/C=C/c1ccc(C)o1	-16%	-13%	-6%	-8%	-9%	-124*
COc1ccc(NC(=O)CC2Nc3ccccc3NC2=O)cc1 (centres undefined)	-14%	1%	·	-9%	·	·
COc1ccc(CNC(=O)C2CCN(S(=O)(=O)c3cccc4nonc34)CC2)cc1OC	-2%	?	·	-10%	·	·
COC(=O)c1sc(NC(=O)c2ccc(Cn3cc(Cl)cn3)o2)c(C#N)c1C	25µM*	?	?	?	?	6
CCCCOc1ccc(N2C(=O)CC(NCCc3ccc(S(N)(=O)=O)cc3)C2=O)cc1 (centres undefined)	-11%	5%	12%	-5%	-12%[46.1 µM]	-82*
COc1cc(-c2noc(-c3cccc(Cl)c3)n2)cc(OC)c1OC	5%	3%	9%	8%	8%[46.1 µM]	15
Cc1cc(C)cc(NC(=O)Cc2c(C(=O)O)c(C)cn2C)c1	11%	4%	·	2%	·	·
COc1ccc(C(=O)NNC(=O)c2ccccc2[N+](=O)[O-])cc1	-7%	-6%	0%	-5%	34%	-89*
O=C(Nc1cccc(-c2nc3cccnc3s2)c1)C1c2ccccc2Oc2ccccc21	-1%	?	-11%	-20%	-45%	-119*
CC(=O)Nc1ccc(S(=O)(=O)N2CCN(c3nc(NC4CCCC4)c4ccccc4n3)CC2)cc1	-17%	22µM*	?	14µM*[quencher]	?	61
O=c1c2cc3c(nc2ncn1Cc1ccccc1F)CCCC3	5%	-3%	·	5%	·	·
Cc1nc2c(C)cccc2cc1C(=O)N/N=C/c1ccc(N(C)C)cc1	10µM*	0%	-25%	?	-14%[46.1 µM]	-30
NC(=O)c1ccccc1NC(=S)NC(=O)CCc1ccccc1	?	-3%	-24%	-17%	16%	-108*
CCOC(=O)c1ccc(NC(=O)c2c(NCc3cc(OC)ccc3OC)sc3c2CCC3)cc1	?	4%	·	-19%	·	·
CN1CCN(S(=O)(=O)c2cc([N+](=O)[O-])ccc2N/N=C/c2ccc(Cl)cc2)CC1	-11%	6%	3%	-2%	18%	88
CCCCC(=O)Nc1ccccc1C(C)C	1%	-4%	-3%	-9%	-3%	·
Cc1ccc(CN2C(=O)CN(C3CCC(C)CC3)C(=O)C2c2ccc(F)cc2)cc1 (centres undefined)	8%	0%	·	14%	·	·
CCN1C(=O)/C(=C/c2ccc(N3CCCC3)cc2)NC1=S	11µM*	?	-2%	?	-26%	25
COc1ccc(-c2noc(N3CCN(c4ccc(C)cc4)C(C)C3)n2)cc1OC (centres undefined)	?	9%	·	-16%	·	·
SMILES	Tau ThT inhib	Tau FP inhib	KDM4E inh	Tau fluor counter	NPSR antagonist	PNC assembly inh
COc1ccc(N(CC(=O)NCC(C)C)S(=O)(=O)c2ccccc2)cc1	-8%	6%	-16%	-2%	-24%	·
Cc1cc(Br)c(NC(=O)CCl)c(Br)c1	5%	-4%	0%	3%	17%	-89*
CCOC(=O)C1=C(N)OC2=C(C(=O)CCC2)C1c1cccnc1 (centres undefined)	-1%	-14%	-6%	-7%	13%[46.1 µM]	-120*
Cc1ccc(Cn2nnnc2CN2CCC(O)(c3ccccc3F)CC2)cc1	-8%	1%	-1%	-7%	-8%[46.1 µM]	-100*
CCN(c1cccc(C(F)(F)F)c1)S(=O)(=O)c1ccc2c(c1)CCN2C(C)=O	-5%	-9%	7%	-17%	-12%[46.1 µM]	-98*
COc1cc(C2NC(C(=O)O)Cc3c2[nH]c2ccccc32)cc(OC)c1OC (centres undefined)	0%[11.5 µM]	5%[11.6 µM]	?	2%[11.6 µM]	5%[46.1 µM]	?
CC1(OC(=O)c2cccs2)C(=O)C=C2C=C(c3ccc(C#N)cc3)OC=C2C1=O (centres undefined)	28µM*	?	0%	-12%	·	·
O=C(N/N=C/c1c[nH]c2ccccc12)C1CC1(c1ccccc1)c1ccccc1 (centres undefined)	-11%	-3%	-12%	7.1µM*[quencher]	?	23
COc1ccccc1NC(=O)CSc1nnc(-c2ccncc2)o1	7%	-3%	0%	9%	-8%[46.1 µM]	24
Cc1ccc(N2C(=O)c3cccc4c(N5CCN(C)CC5)ccc(c34)C2=O)c2cccnc12	1%	-6%	11%	-9%	-18%[46.1 µM]	-83*
CN(C)[C@H]1C(=O)C(C(=O)NCN2CCCC2)=C(O)[C@]2(O)C(=O)C3=C(O)c4c(O)cccc4[C@@](C)(O)[C@H]3C[C@@H]12	·	·	11µM*	·	·	·
Cc1nc(N)sc1-c1csc(Nc2ccccn2)n1	13µM*	?	?	14µM*[quencher]	-14%[46.1 µM]	9
O=C(CNC(=O)c1ccccc1Cl)OCc1cc(=O)n2ccsc2n1	-5%	-4%	·	-3%	·	·
CC(Oc1ccc(Br)cc1)c1nc2c3ccccc3nc(=S)n2[nH]1 (centres undefined)	?	-8%	-3%	?	-39%	·
Cc1ccc(NC(=O)C(=O)Nc2ccc(C)cn2)nc1	?	3%	-3%	-7%	-5%	·
Cc1cc(C)n(C(CC(=O)N2CCc3ccccc3C2)C(=O)O)n1 (centres undefined)	-5%	-4%	8%	-3%	9%[46.1 µM]	-127*
Cc1ccc(S(=O)(=O)Nc2nc(C)c(NC(=O)Nc3ccc(Cl)cc3Cl)s2)cc1	22µM*	1%	-6%	14µM*[quencher]	-12%[46.1 µM]	?
CCCN(CCC)CC(O)CN(c1ccccc1)S(=O)(=O)c1ccc(C)cc1 (centres undefined)	-8%	5%	9%	-9%	-8%[46.1 µM]	?
Cc1nn(CC(O)CN2c3ccccc3Sc3ccccc32)c(C)c1Br (centres undefined)	?	?	-10%	?	6.3µM*	?
CC(C)(C)c1ccc(OCc2ccc(C(=O)N/N=C/c3ccc([N+](=O)[O-])cc3)o2)cc1	?	6%	-2%	8.9µM*[quencher]	-3%[46.1 µM]	?
O=C(Cn1nc2c(cc1=O)CCCC2)NCc1ccccc1Cl	5%	-3%	·	-1%	·	·
Cc1ccc2nc(SCC(=O)Nc3ccccc3N3CCOCC3)c(C#N)cc2c1	12%	4%	3%	7%	?	-111*
O=C(O)c1ccc(N/N=C/C(Br)=C/c2ccccc2)cc1	14µM*	7%	-6%	?	-12%	·
Cc1cccc(C2=NN(c3ccccc3)[C@H](CO)[C@H]2c2ccccc2)c1	?	?	·	18µM*[quencher]	·	·
